Reference: PubChem BioAssay AID620 (Sanford-Burnham Center for Chemical Genomics, 2007)
Screen size: about 87,000 compounds; about 360 (0.41%) were called active. The list comes from a sample in which actives are over-represented; it also holds similar structures and randomly drawn compounds. Values without a mark were called inactive. No stated cut-off is given here; in the data, active means cytotoxicity above about 50%; inactive means the rest.

Test: cytotoxicity in HT1080 fibrosarcoma cells, cell-based, fluorescence readout (AID 620);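 further: cells exposed to compound overnight then 4 h with Alamar Blue; 0% = vehicle DMSO and 100% = killing control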
Conditions: HT1080 viability, at 10 µM, hits give high values

Row | SMILES | cytotoxicity
1 | COc1ccccc1N(CC(=O)NC1CCCCC1)S(C)(=O)=O | -0.7%
2 | COC(=O)c1ccc(Cl)c(NS(=O)(=O)c2ccc3c(c2)OCCO3)c1 | 35.5%
3 | COc1ccc(C)cc1NC(=O)NC1CCN(Cc2ccccc2)CC1 | 3%
4 | O=C(CCl)N(c1ccc(Cl)cc1)c1c[nH]c2ccccc12 | 100% (active)
5 | Fc1ccc(-c2nnc(CN3CCN(c4ncc(C(F)(F)F)cc4Cl)CC3)o2)cc1 | -2.5%
6 | CCOC(=O)COc1ccc(S(=O)(=O)N2CCN(c3ccccc3F)CC2)cc1 | -0.3%
7 | COc1ccc(C2C(C#N)=C(N)Oc3cc(O)ccc32)cc1OC (stereo unspecified) | -13.3%
8 | O=c1[nH]c(=O)n([C@H]2C[C@H](O)[C@@H](CO)O2)cc1C(F)(F)F | 4.2%
9 | CCCCN(CCCC)S(=O)(=O)c1ccc(OC)c2ncccc12 | 32.7%
10 | CN1CCN(c2ccc(Cl)cc2NS(=O)(=O)c2ccccc2Cl)CC1 | -1.9%
11 | COc1ccc(OC)c(C2=Nn3c(nnc3-c3ccncc3)SC2)c1 | 2.2%
12 | Cc1ccc(CN2CCN(C(=O)CCN3C(=O)c4ccccc4C3=O)CC2)cc1 | 6.3%
13 | CN1Cc2cc(C(=O)c3cc(Cl)cc(CSc4ncccn4)c3O)cnc2NC1=O | 70.1% (active)
14 | COCCn1nnnc1CN(Cc1ccco1)Cc1cc2cc3c(cc2[nH]c1=O)OCO3 | -10.7%
15 | Cc1ccc2cc3c(N)c(C(=O)N4CCOCC4)sc3nc2c1 | 3.2%
16 | CCCCCC(=O)OC(CN1CCCCC1)CN1CCCC1=O (stereo unspecified) | 6.6%
17 | C=CCn1cc(C(=O)OC)c(=O)c2cc(S(=O)(=O)N3CCC(C)CC3)ccc21 | 6.1%
18 | CSCC[C@H](Nc1ncnc2sc(C)c(C)c12)C(=O)O | -6%
19 | CCOC(=O)c1nc(N)c(=O)n(-c2ccc(C)cc2)n1 | 5.9%
20 | O=C(CSc1oc(-c2ccc(F)cc2)nc1S(=O)(=O)c1ccc(F)cc1)NCC1CCCO1 (stereo unspecified) | 4.4%
21 | CN(C)c1ccc(C(=O)c2ccc(O)cc2O)cc1 | 3.6%
22 | CC(=O)N1CCn2c3c(c(=O)c4cc(C)ccc42)CCC31 (stereo unspecified) | -5.9%
23 | CCOC(=O)/C(=C\c1cccnc1)C(=O)c1cc(C(C)=O)c(Nc2ccccc2)s1 | 75.6% (active)
24 | COC(=O)[C@@]1(Cc2ccc(F)cc2)[C@H]2c3cc(C(=O)N4CCCC4)n(CCc4ccc(O)c(O)c4)c3C[C@H]2CN1C(=O)c1ccccc1 | -15.9%
25 | c1ccc(-c2nc3ccccc3nc2N2CCOCC2)cc1 | 19.1%
26 | c1ccc2sc(-c3ccc4c(c3)OCO4)nc2c1 | 0.6%

Row | SMILES | cytotoxicity
27 | COc1cc2c(cc1OC)C1Cc3ccc(OC)c(OC)c3CN1CC2 (stereo unspecified) | -0.8%
28 | Cc1oc(-c2ccccc2F)nc1CS(=O)(=O)CC(=O)N1CCc2ccccc21 | -3.2%
29 | Nc1ccc(Br)c2c1C(=O)c1ccccc1C2=O | -18.1%
30 | COc1ccc(NC(=O)c2oc3ccccc3c2NC(=O)COc2ccccc2OC)c(OC)c1 | -4.5%
31 | Cn1c(N)c(C(=O)COC(=O)c2cc(C(F)(F)F)nc3ccccc23)c(=O)n(Cc2ccccc2)c1=O | 5.9%
32 | COC(=O)NCC(c1cccnc1)N1CCOCC1 (stereo unspecified) | 2.8%
33 | Cc1cc(C(=O)OCC(=O)NCc2ccco2)c(C)n1-c1ccccc1 | 62.1% (active)
34 | COc1cc(C2=NOC(C(=O)NCc3ccco3)C2)cc(OC)c1OC (stereo unspecified) | 54.4% (active)
35 | CC(C)=CCC/C(C)=C/CC(C)(C)CNCCN1CCNCC1 | 56.1% (active)
36 | CC1=C(C(=O)OCc2ccccc2)C(c2ccccc2OC(=O)c2ccc(I)cc2)NC(=O)N1CCCC(=O)O (stereo unspecified) | -5.3%
37 | Cc1cc(NC(=O)COC(=O)c2ccc(S(=O)(=O)N3CCCc4ccccc43)cc2)no1 | 52.4% (active)
38 | Cc1cnc(C(=O)Nc2ccc(F)cc2)cn1 | -11.7%
39 | CC1(C)CC2CC(C)(CN2C(=O)Cc2ccccc2)C1 (stereo unspecified) | -25%
40 | COc1ccc(C(=O)C(CN2CCOCC2)c2ccccc2)cc1 (stereo unspecified) | 27%
41 | COC(=O)c1ccc(NC(=O)CSc2nncn2C)cc1 | 3.9%
42 | N#CC1=C(N)Oc2cc(O)ccc2C1c1ccncc1 (stereo unspecified) | -6.2%
43 | COc1ccc(-c2nnc(Nc3nc4c(OC)cccc4s3)o2)c(OC)c1 | 8.4%
44 | Cc1c(C(=O)OCc2ccccc2)[nH]c2c1C(=O)CC(c1ccco1)C2 (stereo unspecified) | 67.8% (active)
45 | CN(C)c1ccc(C(=O)c2ccccc2)cc1 | -16.8%
46 | COc1ccc(OC)c(NS(=O)(=O)c2ccc3c(c2)n(C)c(=O)n3C)c1 | -7.2%
47 | CCc1cccc(CC)c1NC(=O)CSc1nnc(C(C)C)n1CC | 0.9%
48 | O=[N+]([O-])/C(C(Cl)=C(Cl)Cl)=C(\Nc1ccc(F)cc1)n1cncn1 | 10.6%
49 | Cc1cc(NC(=O)Nc2cc(C)nn2-c2ccccc2)n(-c2ccccc2)n1 | 4.3%
50 | CC(=O)Nc1ccc2nc(-c3ccccn3)[nH]c2c1 | 7.2%
51 | COC(=O)c1ccc(OC(=O)c2ccc(OCc3c(C)noc3C)c(OC)c2)cc1 | -2%
52 | O=C(Nc1nccs1)c1ccc(S(=O)(=O)NCC2CCCCC2)cc1 | -11.1%

Row | SMILES | cytotoxicity
53 | Cn1cnnc1SCC(=O)Nc1ccccc1 | 5.5%
54 | NC(=O)C(c1ccccc1)C1CCCCC1 (stereo unspecified) | 5.9%
55 | CC1CCCCC1NC(=O)CSc1nncs1 (stereo unspecified) | -0.9%
56 | Cc1ccc(S(=O)(=O)Nc2ccnc3ccccc23)cc1 | 5.4%
57 | O=C(Nc1nc(-c2cc(Cl)sc2Cl)cs1)c1cccs1 | -0.1%
58 | COc1ccc(C2C(C#N)=C(C)NC3=C2C(=O)c2ccccc23)cc1 (stereo unspecified) | 3%
59 | N=c1n(CCN2CCOCC2)c2ccccc2n1CC(=O)c1ccc(Cl)c(Cl)c1 | 80.5% (active)
60 | COc1cccc(-n2c(SC)nnc2-c2c[nH]c3ccccc23)c1 | 6.9%
61 | O=c1cc(N2CCN(Cc3ccccc3)CC2)[nH]c(=O)n1-c1cccc(C(F)(F)F)c1 | 12.7%
62 | O=S(=O)(O/N=C1\CCCc2ccccc21)c1ccccc1 | 21.4%
63 | CCOc1ccc(N(CC(=O)Nc2ccccc2C)S(=O)(=O)c2c(C)noc2C)cc1 | 54.9% (active)
64 | COc1ccc2nc(-n3c(C)ccc3C)sc2c1 | -1.1%
65 | O=C(c1ccc(Cl)c(S(=O)(=O)NCc2ccco2)c1)N1CCN(c2ccccc2F)CC1 | 5.8%
66 | CSc1nc(NCC(C)C)nc(N2CCOCC2)n1 | 1%
67 | CO/N=C/NC(=O)Cc1cn(-c2ncc(C(F)(F)F)cc2Cl)c2ccccc12 | 7.8%
68 | C=CCn1c(SCc2c(C)noc2C)nc2cc(C(=O)O)ccc2c1=O | 25.6%
69 | CC1(C(=O)NC2CCCC2)CCC(=O)N1Cc1ccc2c(c1)OCO2 (stereo unspecified) | 20.7%
70 | N#CC(c1ccccc1)c1ccc2c(C(F)(F)F)cc(C(F)(F)F)nc2n1 (stereo unspecified) | -4.8%
71 | COc1ccc(C(=O)n2c(-c3ccco3)nc3ccccc32)cc1 | 56.2% (active)
72 | COc1cc(C2=NOC(C(=O)NCc3cccs3)C2)cc(OC)c1OC (stereo unspecified) | 58.1% (active)
73 | COc1ccc(NC(=O)/C(Cl)=C(/Cl)S(=O)(=O)Cc2ccccc2)cn1 | 79.3% (active)
74 | CC1=C(C(=O)OCc2ccccc2)C(c2ccco2)C2=C(CC(C)(C)CC2=O)N1 (stereo unspecified) | -6.1%
75 | Cc1n[nH]c(C)c1S(=O)(=O)N1CCCC(C(=O)NCc2cccs2)C1 (stereo unspecified) | 2.8%
76 | CC12CCC(C(=O)N3CCN(Cc4ccccc4)CC3)(OC1=O)C2(C)C (stereo unspecified) | 0.4%
77 | O=C(O)C1CC=CCC1C(=O)Nc1ccc(S(=O)(=O)N2CCCc3ccccc32)cc1 (stereo unspecified) | -8.5%
78 | COc1ccc([C@@H]2Sc3ccccc3N(CCN(C)C)C(=O)[C@@H]2OC(C)=O)cc1 | 31.1%

Row | SMILES | cytotoxicity
79 | Cc1nnc(SCC(=O)c2cc(C)n(-c3ccc4c(c3)OCO4)c2C)s1 | 61.4% (active)
80 | COc1cccc(C2=NOC(C(=O)NCc3cccs3)C2)c1 (stereo unspecified) | -1.8%
81 | CC(=O)N1CCN(Cc2ccc(Br)s2)CC1 | -4.4%
82 | O=S(=O)(c1ccc(S(=O)(=O)N2CCCC2)cc1)N1CCCCCC1 | 1.4%
83 | CCCN1CCN(C(c2cc3cc4c(cc3[nH]c2=O)OCO4)c2nnnn2C(C)(C)C)CC1 (stereo unspecified) | 1.4%
84 | O=C(CN(C(=O)Cn1nnc(-c2cccs2)n1)c1ccc2c(c1)OCCO2)NCC1CCCO1 (stereo unspecified) | -1.3%
85 | COc1cc(OC)cc(-n2nnnc2SCC(=O)N2CCCC2)c1 | -5.2%
86 | CCOC(=O)c1ccccc1NS(=O)(=O)c1ccc(OCC)cc1 | 55.2% (active)
87 | COC(=O)[C@H](C)NC(=O)Nc1ccc(S(N)(=O)=O)cc1 | -17.4%
88 | CCOc1cc(/C=N/n2cnnc2)c(Br)cc1O | 62.2% (active)
89 | COc1ccc(-c2cn3cc(C)ccc3n2)cc1OC | 23%
90 | Cc1c(C(N)=O)sc2ncn(CC(=O)N3CCC(C)CC3)c(=O)c12 | 0.9%
91 | CC1=CCC(Cc2nc3ccccc3o2)C1(C)C (stereo unspecified) | 0.6%
92 | CCC(Oc1ccccc1)C(=O)Nc1nnc(C)s1 (stereo unspecified) | -5.1%
93 | COc1cccc(C(=O)NCC(=O)N2CCC(C)CC2)c1 | 7.2%
94 | O=C(CN1CCCC1)N1c2ccccc2Sc2ccc(C(F)(F)F)cc21 | -7.9%
95 | COc1ccc(CC(=O)N2CCCc3ccccc32)cc1 | -11%
96 | CN1Cc2cc(C(=O)c3ccccc3O)cnc2NC1=O | -10.1%
97 | N#CC1=C2C=CC=CN2CC1=O | -0.7%
98 | Cc1nnc(SCCn2c(N3CCN(C)CC3)nc3c2c(=O)[nH]c(=O)n3C)s1 | -10.1%
99 | O=C(NCC(c1cccs1)N1CCOCC1)c1ccco1 (stereo unspecified) | 9%
100 | CC1CCC(C(C)C)C(OCC(O)CN2CCOCC2)C1 (stereo unspecified) | 2.7%
101 | N#CC1=C(N)Oc2cc(O)ccc2C1c1cccs1 (stereo unspecified) | -3.3%
